# Measurements as given in article PMC9838217, “Structure of SALL4 zinc finger domain reveals link between AT-rich DNA binding and Okihiro syndrome”.
# Positions count from the first letter of the chain named.
# Molecular target: T1, SALL4 ZFC4 R900W (HT-SELEX) (Mus musculus, UniProt Q8BX22 870-940, R900W)
# T1 sequence: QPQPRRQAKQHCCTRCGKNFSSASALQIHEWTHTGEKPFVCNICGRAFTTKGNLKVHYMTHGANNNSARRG
# Assay: HT-SELEX; high values mean tight binding
# Settings: protein: recombinant; vector His6-GST; dsDNA, one strand shown
# How it was run: (§1)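 In triplicate selections of up to 6 cycles, purified recombinant mouse SALL4 zinc finger cluster 4 (residues 870–940, 1 µg) was incubated 10 min at room temperature with library DNA (1.5 µg, then 200 ng) in 100 µl of 10 mM Tris–HCl pH 7.5, 50 mM NaCl, poly(dI-dC) and DTT, and complexes were captured on Ni2+ beads, washed and PCR-amplified. Sequencing was done on MiSeq with scanning for 6-mers. The binding signal is each canonical k-mer's read fraction, reported as fold change against the initial random library.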
row,Sequence,binding signal
1,TAGCGA,0.613 ± 0.0291 fold-change vs cycle 0
2,ATCCCG,0.4832 ± 0.00274 fold-change vs cycle 0
3,CCCTTC,0.614 ± 0.0191 fold-change vs cycle 0
4,CTTTGC,0.663 ± 0.0189 fold-change vs cycle 0
5,CCGTTA,0.832 ± 0.0409 fold-change vs cycle 0
6,CATGCC,0.354 ± 0.0129 fold-change vs cycle 0
7,GGATGA,1.01 ± 0.0334 fold-change vs cycle 0
8,ACAGAG,0.916 ± 0.013 fold-change vs cycle 0
9,CGGTGA,0.421 ± 0.0161 fold-change vs cycle 0
10,TCCACA,0.806 ± 0.0256 fold-change vs cycle 0
11,ATGAAT,2.16 ± 0.113 fold-change vs cycle 0
12,AAACCG,0.604 ± 0.0163 fold-change vs cycle 0
13,GCAGGA,0.413 ± 0.0223 fold-change vs cycle 0
14,GACTGC,0.399 ± 0.0161 fold-change vs cycle 0
15,CCATCG,0.438 ± 0.0205 fold-change vs cycle 0
16,ATCAGG,0.991 ± 0.0415 fold-change vs cycle 0
17,GGTCTA,0.794 ± 0.0243 fold-change vs cycle 0
18,GGATAC,1.02 ± 0.0352 fold-change vs cycle 0
19,ATAGCG,0.55 ± 0.0156 fold-change vs cycle 0
20,CTGTGA,0.869 ± 0.0352 fold-change vs cycle 0

row,Sequence,binding signal
1,GGCAAA,0.457 ± 0.0213 fold-change vs cycle 0
2,ACAGTG,0.869 ± 0.0495 fold-change vs cycle 0
3,CGTACC,0.467 ± 0.0146 fold-change vs cycle 0
4,AATGGG,0.854 ± 0.0662 fold-change vs cycle 0
5,AATCTC,1.5 ± 0.0336 fold-change vs cycle 0
6,ATGTTG,1.29 ± 0.0687 fold-change vs cycle 0
7,ACCGTC,0.418 ± 0.0372 fold-change vs cycle 0
8,AAGAAC,1.49 ± 0.0657 fold-change vs cycle 0
9,CTTACA,1.55 ± 0.0884 fold-change vs cycle 0
10,ATTCCC,0.943 ± 0.055 fold-change vs cycle 0
11,TACTCA,1.5 ± 0.0664 fold-change vs cycle 0
12,CAGTGA,0.934 ± 0.023 fold-change vs cycle 0
13,ACGGTG,0.414 ± 0.0142 fold-change vs cycle 0
14,CCTACG,0.443 ± 0.0174 fold-change vs cycle 0
15,ACGTAG,0.792 ± 0.0458 fold-change vs cycle 0
16,AACCTC,0.961 ± 0.043 fold-change vs cycle 0
17,GGTACC,0.521 ± 0.0308 fold-change vs cycle 0
18,GATCAC,1.01 ± 0.0278 fold-change vs cycle 0
19,AAGTCG,0.634 ± 0.0134 fold-change vs cycle 0
20,ATCGAT,1.21 ± 0.0415 fold-change vs cycle 0

# Molecular target: T2, SALL4 ZFC4 G921D (HT-SELEX) (Mus musculus, UniProt Q8BX22 870-940, G921D)
# T2 sequence: T1 sequence with W31R, G52D
# Assay: HT-SELEX; high values mean tight binding
# Settings: protein: recombinant; vector His6-GST; dsDNA, one strand shown
# How it was run: as §1
row,Sequence,binding signal
1,TAGCGA,0.72 ± 0.0193 fold-change vs cycle 0
2,ATCCCG,0.574 ± 0.0423 fold-change vs cycle 0
3,CCCTTC,0.653 ± 0.0312 fold-change vs cycle 0
4,CTTTGC,0.743 ± 0.024 fold-change vs cycle 0
5,CCGTTA,0.854 ± 0.0323 fold-change vs cycle 0
6,CATGCC,0.48 ± 0.0491 fold-change vs cycle 0
7,GGATGA,1.02 ± 0.0224 fold-change vs cycle 0
8,ACAGAG,0.96 ± 0.0385 fold-change vs cycle 0
9,CGGTGA,0.548 ± 0.0673 fold-change vs cycle 0
10,TCCACA,0.842 ± 0.0543 fold-change vs cycle 0
11,ATGAAT,1.92 ± 0.161 fold-change vs cycle 0
12,AAACCG,0.705 ± 0.0593 fold-change vs cycle 0
13,GCAGGA,0.489 ± 0.0596 fold-change vs cycle 0
14,GACTGC,0.525 ± 0.0461 fold-change vs cycle 0
15,CCATCG,0.557 ± 0.0511 fold-change vs cycle 0
16,ATCAGG,1 ± 0.0437 fold-change vs cycle 0
17,GGTCTA,0.8869 ± 0.005 fold-change vs cycle 0
18,GGATAC,1.03 ± 0.0426 fold-change vs cycle 0
19,ATAGCG,0.681 ± 0.0378 fold-change vs cycle 0
20,CTGTGA,0.91 ± 0.0154 fold-change vs cycle 0

row,Sequence,binding signal
1,GGCAAA,0.604 ± 0.0748 fold-change vs cycle 0
2,ACAGTG,0.895 ± 0.0488 fold-change vs cycle 0
3,CGTACC,0.564 ± 0.0582 fold-change vs cycle 0
4,AATGGG,0.883 ± 0.0427 fold-change vs cycle 0
5,AATCTC,1.43 ± 0.0651 fold-change vs cycle 0
6,ATGTTG,1.28 ± 0.0984 fold-change vs cycle 0
7,ACCGTC,0.528 ± 0.0646 fold-change vs cycle 0
8,AAGAAC,1.38 ± 0.123 fold-change vs cycle 0
9,CTTACA,1.43 ± 0.0941 fold-change vs cycle 0
10,ATTCCC,0.984 ± 0.0201 fold-change vs cycle 0
11,TACTCA,1.42 ± 0.0998 fold-change vs cycle 0
12,CAGTGA,0.957 ± 0.0322 fold-change vs cycle 0
13,ACGGTG,0.528 ± 0.0554 fold-change vs cycle 0
14,CCTACG,0.524 ± 0.0668 fold-change vs cycle 0
15,ACGTAG,0.864 ± 0.0314 fold-change vs cycle 0
16,AACCTC,1.02 ± 0.0516 fold-change vs cycle 0
17,GGTACC,0.608 ± 0.0352 fold-change vs cycle 0
18,GATCAC,1.11 ± 0.0305 fold-change vs cycle 0
19,AAGTCG,0.747 ± 0.0488 fold-change vs cycle 0
20,ATCGAT,1.3 ± 0.0771 fold-change vs cycle 0
